Assay results taken from PubChem BioAssay (NCI).
The panel holds about 83,000 compounds, 20% with a hit somewhere; the sample as a whole holds those more often.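 For each line, cells grew in 96-well plates with the test compound present at a single concentration for 48 hours.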 Activity calls are given as the source filed them. How the source made its calls: active means growth percent below 10; inactive means the rest.

Experiments:
Test in all cases: NCI-60 one-dose screen, 48 h (100 = growth as untreated, 0 = no growth, -100 = all killed)
Conditions in all cases: 10 µM unless noted
DU-145 prostate = system: DU-145 prostate
K-562 leukemia = system: K-562 leukemia
MALME-3M melanoma = system: MALME-3M melanoma
MDA-MB-231 breast = system: MDA-MB-231 breast
RXF 393 renal = system: RXF 393 renal
SF-268 CNS = system: SF-268 CNS
SF-295 CNS = system: SF-295 CNS
SF-539 CNS = system: SF-539 CNS
UACC-257 melanoma = system: UACC-257 melanoma
M14 melanoma = system: M14 melanoma
HCT-15 colon = system: HCT-15 colon
HT29 colon = system: HT29 colon
SNB-75 CNS = system: SNB-75 CNS
SNB-19 CNS = system: SNB-19 CNS
U251 CNS = system: U251 CNS
PC-3 prostate = system: PC-3 prostate
SK-MEL-5 melanoma = system: SK-MEL-5 melanoma
UACC-62 melanoma = system: UACC-62 melanoma
LOX IMVI melanoma = system: LOX IMVI melanoma
SK-MEL-28 melanoma = system: SK-MEL-28 melanoma

Measured: growth

N#C/C(C(=O)c1ccccc1)=C1/C(=O)Nc2ccc(F)cc21
inactive: DU-145 prostate 110% | K-562 leukemia 110% | MALME-3M melanoma 104% | MDA-MB-231 breast 92.2% | RXF 393 renal 127% | SF-268 CNS 101% | SF-295 CNS 102% | SF-539 CNS 96.9% | UACC-257 melanoma 103% | M14 melanoma 104% | HCT-15 colon 106% | HT29 colon 116% | SNB-75 CNS 78.3% | SNB-19 CNS 98.4% | U251 CNS 104% | PC-3 prostate 93.3% | SK-MEL-5 melanoma 103% | UACC-62 melanoma 92.7% | LOX IMVI melanoma 100% | SK-MEL-28 melanoma 108%

CCOC(=O)c1cc(C#N)n2ncc3ccccc3c12
inactive: DU-145 prostate 109% | K-562 leukemia 95.1% | MALME-3M melanoma 102% | MDA-MB-231 breast 98.6% | RXF 393 renal 102% | SF-268 CNS 101% | SF-295 CNS 103% | SF-539 CNS 89% | M14 melanoma 93.2% | HCT-15 colon 94.3% | HT29 colon 98% | SNB-75 CNS 72.7% | SNB-19 CNS 91.8% | U251 CNS 93.2% | PC-3 prostate 92.8% | SK-MEL-5 melanoma 98% | UACC-62 melanoma 91.7% | LOX IMVI melanoma 95.6% | SK-MEL-28 melanoma 101%
active: UACC-257 melanoma -53.6%

CCCC[C@@H](C=O)NC(=O)[C@H](CC(C)C)NC(=O)[C@H](CC(C)C)NC(=O)OCc1ccccc1
inactive: UACC-257 melanoma 12.4% | SNB-19 CNS 22.1%
active: DU-145 prostate -38.2% | K-562 leukemia 0.815% | MALME-3M melanoma -33% | MDA-MB-231 breast -32.3% | RXF 393 renal -63.7% | SF-268 CNS -11.9% | SF-295 CNS -12% | SF-539 CNS -45.7% | M14 melanoma -35.3% | HCT-15 colon 8.85% | HT29 colon -19.4% | SNB-75 CNS -45.1% | U251 CNS 5.84% | PC-3 prostate 5.37% | SK-MEL-5 melanoma -71% | UACC-62 melanoma -38% | LOX IMVI melanoma -65.2% | SK-MEL-28 melanoma -21.7%

CCNc1cc2c(cc1Br)-c1ccccc1C2=O
inactive: DU-145 prostate 97.7% | K-562 leukemia 102% | MALME-3M melanoma 92.8% | MDA-MB-231 breast 73.2% | RXF 393 renal 105% | SF-268 CNS 90% | SF-295 CNS 106% | SF-539 CNS 103% | UACC-257 melanoma 93.4% | M14 melanoma 107% | HCT-15 colon 77.6% | HT29 colon 97.4% | SNB-75 CNS 78.1% | SNB-19 CNS 96% | U251 CNS 96.3% | PC-3 prostate 81.4% | SK-MEL-5 melanoma 95.2% | UACC-62 melanoma 86.9% | LOX IMVI melanoma 88.1% | SK-MEL-28 melanoma 114%

Cn1c(=O)c(C#N)c(-c2ccco2)n2c(S(=O)(=O)Cc3ccccc3)nnc12
active: UACC-257 melanoma 8.93%
inactive: DU-145 prostate 77% | K-562 leukemia 100% | MALME-3M melanoma 63.6% | MDA-MB-231 breast 126% | RXF 393 renal 91% | SF-268 CNS 104% | SF-295 CNS 112% | SF-539 CNS 101% | M14 melanoma 57.6% | HCT-15 colon 78.3% | HT29 colon 92.5% | SNB-75 CNS 97.8% | SNB-19 CNS 115% | U251 CNS 82.8% | PC-3 prostate 112% | SK-MEL-5 melanoma 90.1% | UACC-62 melanoma 75.5% | LOX IMVI melanoma 92.3% | SK-MEL-28 melanoma 99.1%

CC(C)OC(=O)Nc1cc(F)ccc1F
inactive: DU-145 prostate 110% | K-562 leukemia 97.4% | MALME-3M melanoma 92.7% | MDA-MB-231 breast 97% | RXF 393 renal 106% | SF-268 CNS 103% | SF-295 CNS 97.5% | SF-539 CNS 92.1% | UACC-257 melanoma 96.9% | M14 melanoma 96.6% | HCT-15 colon 105% | HT29 colon 98.3% | SNB-75 CNS 95.3% | SNB-19 CNS 96.2% | U251 CNS 100% | PC-3 prostate 99.7% | SK-MEL-5 melanoma 101% | UACC-62 melanoma 94.1% | LOX IMVI melanoma 106% | SK-MEL-28 melanoma 102%

N#CC1C(=O)NC(c2ccccc2[N+](=O)[O-])c2sc3c(F)cccc3c21 (stereo not given)
inactive: DU-145 prostate 89.9% | K-562 leukemia 35.9% | MALME-3M melanoma 74.7% | MDA-MB-231 breast 75.6% | RXF 393 renal 69.9% | SF-268 CNS 86.7% | SF-295 CNS 20.8% | SF-539 CNS 85.7% | M14 melanoma 92.7% | HCT-15 colon 87.8% | HT29 colon 85.3% | SNB-75 CNS 82.6% | SNB-19 CNS 70.8% | U251 CNS 42.6% | PC-3 prostate 80% | SK-MEL-5 melanoma 75.2% | LOX IMVI melanoma 91.4% | SK-MEL-28 melanoma 111%
active: UACC-257 melanoma -37.3% | UACC-62 melanoma 9.47%

c1ccc(-c2nc(N3CCCNCC3)c3nc(-c4ccccc4)oc3n2)cc1
inactive: MALME-3M melanoma 76.9% | RXF 393 renal 27.1% | SF-268 CNS 52% | SF-295 CNS 96.2% | SF-539 CNS 76.3% | UACC-257 melanoma 100% | M14 melanoma 95.7% | SNB-75 CNS 53.1% | SNB-19 CNS 70.4% | SK-MEL-5 melanoma 55.6% | SK-MEL-28 melanoma 83.7%
active: DU-145 prostate -18.4% | K-562 leukemia 0.76% | MDA-MB-231 breast -3.19% | HCT-15 colon -80.4% | HT29 colon -63.4% | U251 CNS -90.9% | PC-3 prostate -27.3% | UACC-62 melanoma -77.8% | LOX IMVI melanoma -95.7%
